This excerpt belongs to a sample that is enriched for hits.
Tg IFNy HTS = T. gondii growth inhibition under IFN-gamma. AID 1259416. Toxoplasma gondii growth in IFN-gamma-treated host cells; hits give low values. 69,000 compounds, 3.8% hits. activity change, negative = inhibition, % (no concentration beside the values); in the data active = activity change below about -70%, passing the limit was not always enough;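 also: host cells are HeLa cells infected with Toxoplasma gondii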
Numbers without * were called inactive; i = inactive; ! = not confirmed by another sample.

SMILES | Tg IFNy HTS
CNC(=O)c1[nH]cnc1C(=O)Nc1ccc(N)cc1 | -11
CSCC1CN(/N=C/c2ccc([N+](=O)[O-])o2)C(=O)O1 (stereo not drawn) | 14
Cc1ccc(-c2nc(C(=O)NCCN3CCOCC3)c3n2CCCCC3)cc1 | 13
CCOc1ccc(NC(=O)c2nnn(Cc3nc(-c4ccc(OC)cc4OC)oc3C)c2C)cc1 | 222
Cc1ccc(NS(=O)(=O)c2ccc(N3C(=O)c4ccccc4C3=O)cc2)cc1 | -1
COc1ccc(-c2cc(C(C)C)nc(C(F)(F)F)n2)c(OC)c1OC | -54
Cc1nc2sccn2c1CN1CCC2(CC1)C(=O)N(CC(C)C)C(=O)N2C | 5
CCOC(=O)[C@]12CCCN(S(=O)(=O)CC)C[C@@H]1CN(CCN(C)C)C2 | -3
Cc1ccc2c(=O)c3ccccc3n(CCCN)c2c1C | -87*!
CC(C)CN1CCC2(Cc3ccccc3NC2=O)C1 (stereo not drawn) | 75
COc1cc(CNc2ccc3[nH]c(=O)[nH]c3c2)ccc1OCc1ccccc1 | 163
Cc1ccc(C)c(-c2[nH]ncc2CN(C)Cc2cnn(C)c2C)c1 | -1
Cc1nn(CC(=O)NCc2ccccn2)c(=O)c2nc(-c3ccccc3)sc12 | -43
Nc1nc(-c2cc3cc(Cl)ccc3o2)cs1 | 61
CC(C)S(=O)(=O)c1cscc1NC(=O)Nc1ccccc1 | -1
Cc1c(C(=O)NCCCN2CC(C)CC(C)C2)oc2ccc3c(c12)C(O)CC1(CCCCC1)O3 (stereo not drawn) | -112*
C=CCN1CC2(CCN(C(=O)Cc3ccsc3)CC2)OCC1=O | 102
Cc1ccc(NC(=O)CC(=O)N2CCN(Cc3ccc4c(c3)OCO4)C(=O)C2)cc1 | -52
O=C(C1CCCN(C2CCN(Cc3cnc[nH]3)CC2)C1)N1CCCC1 (stereo not drawn) | -13
O=C1CC(c2ccc(-n3cncn3)cc2)c2cnn(Cc3ccncc3)c2N1 (stereo not drawn) | -1
O=C(Nc1ccccc1)OCc1cccc(COC(=O)Nc2ccccc2)c1F | -82*
Cc1cccc(C)c1NC(=O)c1c(O)c2ccccc2n(-c2ccccc2)c1=O | -105*
COCC1CN(Cc2cc(C)on2)Cc2cn(C)nc21 (stereo not drawn) | -66
C[C@]12OC(C[C@]1(O)CO)n1c3ccccc3c3c4c(c5c6ccccc6n2c5c31)CNC4=O | -82*
COc1cccc(CNC(=O)c2nc(-c3ccc(C)cc3)n3c2CCCCC3)c1 | -108*
SMILES | Tg IFNy HTS
COc1ccc(CNc2nc(SCc3ccc(Cl)cc3)nc3ccccc23)cc1 | -61
Cc1cccc(-c2nnc(-c3nc(N4CCCCC4C)c4ccccc4n3)o2)c1 (stereo not drawn) | 27
CCOCc1cncc2c1CCN(C(=O)c1ccc3c(c1)OCO3)C2 | -2
Cc1cccc(Nc2nc(-c3nnc(-c4cccc(C)c4)o3)nc3ccccc23)c1 | -24
Cc1nc(-c2cnccn2)sc1C(=O)Nc1ccc(N2CCOCC2)cc1 | 36
CCCN(CCC)S(=O)(=O)c1ccc(C(=O)NCCc2ccc(OC)c(OC)c2)cc1 | -47
CCN1CC2(CCN(C(=O)CC3CC3)CC2)COc2ccccc2S1(=O)=O | -8
CCCN1C(=O)CCc2cc(NC(=O)CCOC)ccc21 | 7
O=C(C1Cc2ccccc2C1)N(CCCn1ccnc1)Cc1ccncc1 | -9
C=CCn1c(N)c(C#N)c2nc(C#N)c(C#N)nc21 | -28
CCOc1ccc2c(c1)C(c1ccc(F)cc1)=NNC(c1ccc(Cl)cc1)=N2 | -34
CNCCCCc1cnc(C)c2[nH]c3ccccc3c12 | -95*
Cc1cc(CSc2nc3ccccc3[nH]2)c(C)cc1CSc1nc2ccccc2[nH]1 | -96*
Cc1oc(-c2ccc(C(=O)NCCC(C)C)cc2)nc1CN1CCN(c2ccccc2)CC1 | -38
CO[C@@H]1CN(C)C(=O)c2cc(NC(=O)c3cccc(F)c3)ccc2OC[C@@H](C)N(C)C[C@H]1C | 3
COc1ccc(-c2nc(Nc3cccc(C(F)(F)F)c3)c3ccccc3n2)cc1 | 23
COC(=O)c1c(NC(C)c2ccccc2)c2cccc(Cl)c2[nH]c1=O (stereo not drawn) | -19
COc1cccc(C)c1C(=O)N1CCOC(c2ccc(Cl)c(Cl)c2)C1 (stereo not drawn) | -77*
Nc1ncnc2c1ncn2CCNCc1ccco1 | 65
CC(C)Cc1cc(Cn2cnnc2)no1 | 12
CSc1cccc(NC(=O)Cn2c(=O)ccc3cc(S(=O)(=O)N4CCC(C)CC4)ccc32)c1 | -65
COc1ccc(-c2cc(N)nc(N)n2)cc1 | 16
NC(=O)N1CCc2[nH]nc(-c3ccc(F)cc3)c2CC1 | 8
O=C(c1cc2cccnc2n(Cc2ccccc2)c1=O)N1CCOCC1 | 43
Cc1nc(CN2CCOCC3(CNCCO3)C2)cs1 (stereo not drawn) | -90*
SMILES | Tg IFNy HTS
CCN1C(=O)CCc2cc(C(=O)N3CCOCC3)ccc21 | 12
CC(c1cc2ccccc2s1)N(O)C(N)=O (stereo not drawn) | -68
Cc1cc(OCC(=O)O)cc(C)c1Cc1ccc(O)c(C(C)C)c1 | 18
CC(=O)OC1CCC2C3CCc4cc(O)ccc4C3CCC12C (stereo not drawn) | -28
CCN1CCC2(CC1)OC(=O)C(C)=C2C(=O)Nc1ccccc1Cl | 34
Cc1ccc(C(=O)N2C[C@H]3CCCO[C@H]3[C@@H](Nc3ccccn3)C2)o1 | 0
Cc1ccc(-c2nc(Cn3nnc(-c4nc(-c5cccc(F)c5)no4)c3C)c(C)o2)cc1 | -15
O=C(C1CCCN(Cc2cc3n(n2)CCNC3)C1)N1CCOCC1 (stereo not drawn) | 0
COc1ccccc1CN(Cc1cccnc1)C(=O)Cc1ccc2c(c1)CC(C)O2 (stereo not drawn) | -14
Cn1cc(-c2ccncc2)c(C2CCCCN2C(=O)Cc2ccccc2)n1 (stereo not drawn) | 6
COC(=O)c1c(NCc2ccc3c(c2)OCO3)c2cccc(Cl)c2[nH]c1=O | 82
CCCCN(C)C(=O)c1cc(-c2cnc(N3CCOCC3)nc2)cn1CC1CC1 | -67
Cc1nc2c(c(NC3CC3)n1)CCN(Cc1cnn(C)c1)CC2 | -52
C[C@H](CO)N1C[C@H](C)[C@H](CN(C)S(=O)(=O)c2ccc(Cl)cc2)Oc2c(NC(=O)Nc3ccc(F)cc3)cccc2C1=O | -81*
Cc1cccc(NC(=O)COc2nc(C)nc3ccccc23)c1 | -8
O=C1NN=CC1CCCNC(=S)Nc1cccc(C(F)(F)F)c1 (stereo not drawn) | 13
O=C(c1ccc2c(c1)OCO2)N1CC[C@@H](O)[C@@H]1Cc1cccnc1 | 206
O=C(Nc1c(C(=O)NCc2cccnc2)[nH]c2ccccc12)c1ccc(Cl)cc1 | -56
CC(=O)N1CC2(CCN(C(=O)c3cnc4sc(C)nn4c3=O)CC2)Nc2ccccc21 | -10

Screening data from PubChem.
